Where “and” joins values, the source holds several entries; their conditions need not be identical. Equal entries are not always repeated. Inconclusive results are not listed. Calls of active or inactive are those of the source. Unless noted, calls come from the whole dose curve; as a rule, active = well fitted curve in the direction sought with a large enough effect; inconclusive = small, poorly fitted or top-dose-only effect, or another doubt; inactive = no such curve, though single readings can be large; an effect the other way counts as inactive or inconclusive.
Columns and labels:
[1] = target: Cellular tumor antigen p53 (Homo sapiens) (UniProt P04637); test: Primary qHTS for small molecule compounds that upregulate eGFP-tagged delta133p53alpha (in N-terminal) cells. (AID 2060322); settings: NCI-H358 eGFP-delta133p53alpha fluorescence, 24 h; activation: hits give high values; note: nearly all actives have a fitted effect of over 75% in size; note: potency is the fitted concentration of half-maximal effect;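 for activation: cells pre-induced with doxycycline then dosed without doxycycline; series mostly up to about 56 µM; 0% = DMSO vehicle and 100% = reference activator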
Cellular tumor antigen p53 (Homo sapiens), sequence (P04637 whole entry, looked up): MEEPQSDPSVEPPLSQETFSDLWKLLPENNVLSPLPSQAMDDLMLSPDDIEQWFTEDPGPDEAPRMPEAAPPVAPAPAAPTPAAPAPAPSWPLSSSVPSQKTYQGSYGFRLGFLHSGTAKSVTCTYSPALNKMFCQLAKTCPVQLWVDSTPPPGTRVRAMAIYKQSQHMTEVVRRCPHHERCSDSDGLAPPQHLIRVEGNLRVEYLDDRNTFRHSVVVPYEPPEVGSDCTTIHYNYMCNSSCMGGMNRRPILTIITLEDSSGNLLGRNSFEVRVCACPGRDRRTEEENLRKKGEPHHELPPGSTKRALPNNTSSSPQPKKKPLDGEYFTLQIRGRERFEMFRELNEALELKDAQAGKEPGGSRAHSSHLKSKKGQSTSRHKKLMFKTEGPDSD
In short: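 NCI-H358 cells pre-induced 24 h with 10 ng/ml doxycycline for eGFP-delta133p53alpha, plated dox-free and exposed 24 h at 37C to titrated compounds. Fixed, Hoechst-stained; gated GFP peak intensity by laser scanning cytometry, normalized to DMSO (0%) and 57.5 uM 5-azacytidine (100%).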

[2] = target: Cellular tumor antigen p53 (Homo sapiens) (UniProt P04637); test: Primary qHTS for small molecule compounds that upregulate eGFP-tagged delta133p53alpha (in C-terminal) cells. (AID 2060324); note: potency is the fitted concentration of half-maximal effect
In short: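 Concentration-response screen: compounds titrated onto pre-induced NCI-H358 D133p53a-eGFP cells, incubated one day, fixed with 3.5% PFA. Per-cell GFP peak intensity was gated, then normalized against intraplate controls.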

[3] = target: Aldehyde dehydrogenase, mitochondrial (Homo sapiens) (UniProt P05091); test: qHTS for Inhibitors of the Aldehyde Dehydrogenase Family (ALDH2) Validation screens (AID 2061302; active = well fitted inhibition curve with a large enough effect; title and protocol of this record describe different tests;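 note: plate controls were DMSO vehicle for no effect and maximal DPI positive control response for full effect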)
[4] = target: Aldehyde dehydrogenase, mitochondrial (Homo sapiens) (UniProt P05091); test: qHTS for Inhibitors of the Aldehyde Dehydrogenase Family (ALDH2) Primary screen (AID 2061308);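 note: plate controls were vehicle for no effect and reference inhibitor for full effect; nearly all actives have a fitted effect of over 55% in size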
[5] = target: Retinaldehyde dehydrogenase 3 (Homo sapiens) (UniProt P47895); test: qHTS for Inhibitors of the Aldehyde Dehydrogenase Family (ALDH1A3) Primary screen (AID 2061315);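 note: plate controls were DMSO vehicle for no effect and reference inhibitor for full effect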
[6] = target: Retinaldehyde dehydrogenase 3 (Homo sapiens) (UniProt P47895); test: qHTS for Inhibitors of the Aldehyde Dehydrogenase Family (ALDH1A3) Validation screen (AID 2061312); note: % is set by controls: 0 for no effect and ±100 for the full control effect; nearly all actives have a fitted effect of over 45% in size
[7] = BET inhibitor-based combinations targeting novel dependencies in MECOM-rearranged (r) AML: SET-2 cell line (AID 2202231); settings: SET-2 AML cells viability, CellTiter-Glo luminescence, 48 h; viability: hits give low values, concentration not given here; note: nearly all actives have a fitted effect of over 35% in size; note: potency is the fitted concentration of half-maximal effect;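 for viability: plate controls were DMSO treated cells for no effect and wells without cells for full effect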
In short: (§1)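 A 48 hr incubation preceded viability reading by CellTiter-Glo, with 15 min room-temperature development. Dose series had 11 points; normalization used DMSO and empty wells; AUC was computed and mean-centered per line as Z-AUC.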

[8] = BET inhibitor-based combinations targeting novel dependencies in MECOM-rearranged (r) AML: MV-4-11 cell line (AID 2202233); note: nearly all actives have a fitted effect of over 45% in size; note: potency is the fitted concentration of half-maximal effect
In short: (§2)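 Each compound is tested in an 11-point concentration series against 500 seeded cells/well for 48 hr. The luminescent viability signal is normalized to DMSO and blank wells, then reduced to AUC and a cell-line-centred Z-AUC.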

[9] = BET inhibitor-based combinations targeting novel dependencies in MECOM-rearranged (r) AML: HNT-34 cell line (AID 2202234); note: nearly all actives have a fitted effect of over 35% in size; note: potency is the fitted concentration of half-maximal effect
In short: as §2

[10] = BET inhibitor-based combinations targeting novel dependencies in MECOM-rearranged (r) AML: UCSD-AML1 cell line (AID 2202235); note: nearly all actives have a fitted effect of over 40% in size; note: potency is the fitted concentration of half-maximal effect
In short: as §2

[11] = BET inhibitor-based combinations targeting novel dependencies in MECOM-rearranged (r) AML: AML-191 cell line (AID 2202236; note: nearly all actives have a fitted effect of over 35% in size; note: potency is the fitted concentration of half-maximal effect)
In short: as §1

[12] = BET inhibitor-based combinations targeting novel dependencies in MECOM-rearranged (r) AML: AML-194 cell line (AID 2202237; note: nearly all actives have a fitted effect of over 40% in size; note: potency is the fitted concentration of half-maximal effect)
In short: as §1

[13] = BET inhibitor-based combinations targeting novel dependencies in MECOM-rearranged (r) AML: OCI-AML3 cell line (AID 2202232); settings: Potency: OCI-AML3 viability; note: nearly all actives have a fitted effect of over 35% in size; note: potency is the fitted concentration of half-maximal effect
In short: as §1

CCCCc1ncc(/C=C(\Cc2cccs2)C(=O)O)n1Cc1ccc(C(=O)O)cc1
inactive: activation [1] -19.8% and -8.36% and -2.86% | Potency [2] | Potency [3] | Potency [4] | Potency [5]

CC(/C=C/c1cccc(Oc2ccc(F)cc2)c1)N(O)C(N)=O (configuration not stated)
inactive: activation [1] -36% | Potency [2] | Potency [3] | Potency [6]

CC(C)(Sc1ccc(CCN(CCCCC2CCCCC2)C(=O)NC2CCCCC2)cc1)C(=O)O
inactive: activation [1] 26.5% and 1.67% and -32.7% | Potency [2] | Potency [3] | Potency [4] | Potency [6] | Potency [5] | viability [7] 118% | Potency [8] | Potency [9] | Potency [10] | Potency [11] | Potency [12]

CCC1C(=O)OCC1Cc1cncn1C (configuration not stated)
inactive: activation [1] -0.565% and -54.1% and -41.4% | Potency [2] | Potency [3] | Potency [6]

Nc1nc2c(ncn2[C@@H]2O[C@H](CO)[C@@H](O)[C@@H]2O)c(=O)[nH]1
inactive: activation [1] -6.66% | Potency [2] | Potency [3] | Potency [6]

CN1CCN(C2Cc3ccccc3Sc3ccc(Cl)cc32)CC1 (configuration not stated)
inactive: activation [1] -14.1% | Potency [2] | Potency [3] | Potency [6]

CCCN1C[C@H](CSC)C[C@@H]2c3cccc4[nH]cc(c34)C[C@H]21
inactive: activation [1] 7.67% and 9.97% | Potency [2] | Potency [3] | Potency [4] | Potency [5]

CSC(=N)N
inactive: activation [1] 3.81% | Potency [2] | Potency [3] | Potency [6]

CC[C@]1(O)CC2CN(CCc3c([nH]c4ccccc34)[C@@](C(=O)OC)(c3cc4c(cc3OC)N(C)[C@H]3[C@@](O)(C(=O)OC)[C@H](OC(C)=O)[C@]5(CC)C=CCN6CC[C@]43[C@@H]65)C2)C1 (some centres not stated)
inactive: activation [1] 4.91% | Potency [2] | Potency [3] | Potency [4] | Potency [6] | Potency [5]
active: Potency [7] 0.742 µM | Potency [13] 0.296 µM | Potency [8] 0.263 µM | Potency [9] 0.209 µM | Potency [11] 0.296 µM | Potency [12] 0.296 µM

CN(C)C(=O)[C@H](O)[C@H](Cc1ccccc1)NC(=O)c1cc2cc(Cl)ccc2[nH]1
inactive: activation [1] -2.47% and -33.3% and 7.64% | Potency [2] | Potency [3] | Potency [4] | Potency [6] | Potency [5] | viability [7] 95.3% | Potency [10] | Potency [11] | Potency [12]

CCN(CC)CCCC(C)Nc1c2ccc(Cl)cc2nc2ccc(OC)cc12 (configuration not stated)
inactive: Potency [3] | Potency [4] | Potency [5]
active: Potency [1] 12.3 µM and 11.7 µM | Potency [2] 26.9 µM | Potency [7] 7.42 µM | Potency [13] 7.42 µM | Potency [8] 2.95 µM | Potency [9] 7.42 µM | Potency [10] 4.68 µM | Potency [11] 7.42 µM | Potency [12] 7.42 µM

O=C1NC(=O)/C(=C/c2ccc3c(c2)OC(F)(F)O3)S1
inactive: activation [1] -0.772% and -0.477% | Potency [2] | Potency [3] | Potency [4] | Potency [5]

c1cnc2cc3c(cc2n1)C1CNCC3C1
inactive: activation [1] -5.72% and -13.8% | Potency [2] | Potency [3] | Potency [4] | Potency [6] | Potency [5] | viability [7] 106% | Potency [13] | Potency [9] | Potency [10] | Potency [11]

O=[N+]([O-])c1cccc2cn[nH]c12
inactive: activation [1] -32.7% | Potency [2] | Potency [3] | Potency [6]

O=C(Nc1ccc2c(c1)CCN(Cc1ncn[nH]1)C2)c1ccccc1-c1ccc(C(F)(F)F)cc1
inactive: activation [1] -9.63% and 4.33% | Potency [2] | Potency [3] | Potency [4] | Potency [6] | Potency [5] | viability [7] 96.3% | Potency [9] | Potency [10] | Potency [11] | Potency [12]
active: Potency [8] 14.8 µM

Clc1ccc(Cn2c(CN3CCCC3)nc3ccccc32)cc1
active: Potency [7] 20.9 µM | Potency [8] 20.9 µM | Potency [10] 20.9 µM | Potency [11] 18.6 µM | Potency [12] 20.9 µM
inactive: activation [1] -13.4% and 2.33% and -45.4% | Potency [2] | Potency [3] | Potency [4] | Potency [6] | Potency [5]

CCc1cncnc1N1CCN(Cc2nc3ccc(C(F)(F)F)cc3[nH]2)CC1
active: Potency [7] 14.8 µM | Potency [13] 11.8 µM | Potency [8] 18.6 µM | Potency [11] 13.2 µM
inactive: activation [1] -18% and -36.7% and 26.8% | Potency [2] | Potency [3] | Potency [4] | Potency [6] | Potency [5] | Potency [10]

CC1=NS(=O)(=O)c2cc(Cl)ccc2N1
inactive: activation [1] 19.8% and -34.3% | Potency [2] | Potency [3] | Potency [6]

COc1ccc(Cl)cc1C(=O)NCCc1ccc(S(=O)(=O)NC(=O)NC2CCCCC2)cc1
inactive: activation [1] 3.95% and -3.34% and -19.4% | Potency [2] | Potency [3] | Potency [4] | Potency [6] | Potency [5]

COc1ccccc1N1CCN(CCCNc2cc(=O)n(C)c(=O)n2C)CC1
inactive: activation [1] 16.7% and -11.6% and 14.7% | Potency [2] | Potency [3] | Potency [4] | Potency [6] | Potency [5]

CC(C(O)c1ccc(O)cc1)N1CCC(Cc2ccccc2)CC1 (configuration not stated)
inactive: activation [1] -5.02% and -1% and -19.5% | Potency [2] | Potency [3] | Potency [4] | Potency [6] | Potency [5]

CN(C)CCC=C1c2ccccc2CCc2ccccc21
inactive: activation [1] -12.6% and -30.9% | Potency [2] | Potency [3] | Potency [6]

N=S(=O)(O)Cc1noc2ccccc12
inactive: activation [1] -35.5% | Potency [2] | Potency [3] | Potency [6]

Nc1nc2c(nc(Br)n2C2OC3COP(=O)(O)O[C@@H]3C2O)c(=O)[nH]1 (some centres not stated)
inactive: activation [1] 29.4% | Potency [2] | Potency [3] | Potency [6]

COC(=O)[C@@H]1[C@H]2C[C@H]3c4[nH]c5ccccc5c4CCN3C[C@@H]2CC[C@@H]1O
inactive: activation [1] -9.53% and 22.3% | Potency [2] | Potency [3] | Potency [4] | Potency [5] | viability [7] 106% | Potency [9] | Potency [11] | Potency [12]

CC(C)[C@@H]1CC[C@@H](C)C[C@@H]1P(=O)(c1ccccc1)c1ccccc1
inactive: activation [1] -3.04% | Potency [2] | Potency [3] | Potency [6]

O=c1c2ccccc2nc2n1CCc1c-2[nH]c2ccccc12
inactive: activation [1] -0.328% and 11% and -19% | Potency [2] | Potency [3] | Potency [4] | Potency [6] | Potency [5]

Nc1cc(Cl)c(NC2=NCCN2)c(Cl)c1
inactive: activation [1] -1.06% | Potency [2] | Potency [3] | Potency [6]

O=C(O)CCC/C=C\C[C@@H]1[C@@H](/C=C/[C@H](O)C2Cc3ccccc3C2)[C@@H](F)C[C@@H]1O
inactive: activation [1] -5.22% | Potency [2] | Potency [3] | Potency [6]

CC(C)NCC(O)COc1cccc2[nH]ccc12 (configuration not stated)
inactive: activation [1] -9.6% and -5.67% and -6.98% | Potency [2] | Potency [3] | Potency [4] | Potency [6] | Potency [5]

O=C(O)c1cc(=O)cc(C(=O)O)[nH]1
inactive: activation [1] -16.3% | Potency [2] | Potency [3] | Potency [6]

CCCn1c(=O)c2c(ncn2C)n(CCC)c1=O
inactive: activation [1] -49.6% | Potency [2] | Potency [3] | Potency [6]

CC(=O)NC[C@H]1CN(c2ccc(N3CCOCC3)c(F)c2)C(=O)O1
inactive: activation [1] 20.9% and -21.5% and 0.955% | Potency [2] | Potency [3] | Potency [4] | Potency [6] | Potency [5] | Potency [13] | Potency [8] | Potency [10] | Potency [11]

Cc1nn(-c2ccccc2)c(C)c1/C=N/N1CCN(Cc2ccccc2)CC1
inactive: activation [1] -13.7% and -4.24% | Potency [2] | Potency [3] | Potency [4] | Potency [6] | Potency [5]

COc1ccccc1N1CCN(CCN(C(=O)C2CCCCC2)c2ccccn2)CC1
inactive: activation [1] -36.9% and -0.333% and -10.7% | Potency [2] | Potency [3] | Potency [4] | Potency [6] | Potency [5] | Potency [13] | Potency [10] | Potency [11] | Potency [12]

C[C@]12C[C@H](O)[C@H]3[C@@H](CCC4=CC(=O)CC[C@@]43C)[C@@H]1CC[C@@H]2C(=O)CO
inactive: activation [1] -5.02% and -5.37% | Potency [2] | Potency [3] | Potency [6]

COCCc1ccc(OCC(O)CNC(C)C)cc1 (configuration not stated)
inactive: activation [1] 4.18% and 10.1% | Potency [2] | Potency [3] | Potency [6]

NCCCCN
inactive: activation [1] 16% | Potency [2] | Potency [3] | Potency [6]

Clc1ccc2c(c1)N=C(N1CCNCC1)c1ccccc1N2
inactive: activation [1] 11.7% and 30.8% | Potency [2] | Potency [3] | Potency [4] | Potency [6] | Potency [5]

O[Si](CCCN1CCCCC1)(c1ccc(F)cc1)C1CCCCC1 (configuration not stated)
inactive: activation [1] -77.2% | Potency [2] | Potency [3] | Potency [6]

COc1cc(N)c(Cl)cc1C(=O)OCCN1CCCCC1
inactive: activation [1] -2.92% | Potency [2] | Potency [3] | Potency [6]

c1ccc(C2CN3CCSC3=N2)cc1 (configuration not stated)
inactive: activation [1] 27% | Potency [2] | Potency [3] | Potency [6]

CN(C)c1nc(N)c(C(=O)N=C(N)N)nc1Cl
inactive: activation [1] -52.6% | Potency [2] | Potency [3] | Potency [6]

O=C(O)c1cc2cc(Cc3cccnc3)ccc2o1
inactive: activation [1] 19.6% | Potency [2] | Potency [3] | Potency [6]

c1ccc(-c2ccccn2)nc1
inactive: activation [1] -21.2% | Potency [2] | Potency [3] | Potency [6]

NC(N)=NC(N)=Nc1cccc(Cl)c1
inactive: activation [1] -3.06% | Potency [2] | Potency [3] | Potency [6]

Source: PubChem BioAssay (NCATS)
